Rows were chosen to be rich in hits. Some 7.9% of all compounds tested hit in one or more screens of this group.
SW480 rerep – A quantitative high throughput screen for small molecules that induce DNA re-replication in SW480 colon adenocarcinoma cells; SW480 DNA re-replication, Hoechst DNA content imaging, 48 h; Potency, µM (top dose mostly 46.1 µM), actives largely listed as activators; actives 1.8% (n = 340,000); further: nearly all actives have a fitted effect of over 55% in size
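Hoechst fluorescence of nuclei (405 nm excitation, 500-530 nm emission) measured by plate-scanning imager after 48 hr compound exposure at 37 C; re-replication scored as increased number of nuclei with elevated intensity.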
HT1080-NT tox – qHTS for induction of synthetic lethality in tumor cells producing 2HG: qHTS for the HT-1080-NT fibrosarcoma cell line. HT-1080-NT fibrosarcoma viability, CellTiter-Glo ATP luminescence, 48 h. Potency, µM (titrated, usually from 46.1 µM), most hits filed as cytotoxic. actives 1.6% (n = 360,000). AID 686970, 2013;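 further: NT is the 2HG producing partner of a matched IDH1 knockdown line; nearly all actives have a fitted effect of over 55% in size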
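Compounds were tested in concentration-response format on HT-1080-NT cells for 48 hours at 37 degrees C. Cell viability came from CellTiter-Glo luminescence; curves were classified by r2, response magnitude and activity.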
KB-3-1 cytotox – qHTS assay for MDR1-selective chemotherapeutics: Primary screen using the parental adenocarcinoma cell KB-3-1. Potency, µM (titrated, usually from 46.1 µM), usual class: cytotoxic. KB-3-1 viability, CellTiter-Glo ATP luminescence, 72 h. actives 1.4% (n = 400,000). AID 1347075, 2019; further: nearly all actives have a fitted effect of over 60% in size
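Multi-concentration cytotoxicity screen in KB-3-1 cells grown in DMEM lacking phenol red with 10% FBS. After 72 h at 37 °C with compound, ATP-dependent luminescence was recorded.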
HT1080 IDH1KD tx – qHTS for induction of synthetic lethality in tumor cells producing 2HG: qHTS for the HT-1080-IDH1KD cell line; HT-1080 IDH1 knockdown viability, ATP luminescence, 48 h; Potency, µM (highest dose often 46.1 µM), actives largely listed as cytotoxic; actives 2% (n = 360,000); AID 686971, 2013
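In this qHTS, HT-1080 cells depleted of IDH1 are exposed for 48 h at 37 °C to compound titrations. Toxicity is scored from CellTiter-Glo luminescence, with DMSO as full viability and medium alone as none.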
MCF10A rerep – A quantitative high throughput screen for small molecules that induce DNA re-replication in MCF 10a normal breast cells; MCF 10A DNA re-replication, Hoechst nuclear intensity, 48 h; Potency, µM (series often up to 46.1 µM), usual class: activators; actives 2.9% (n = 350,000); further: nearly all actives have a fitted effect of over 50% in size
KB-V1 MDR tox – qHTS assay for MDR1-selective chemotherapeutics: Primary screen using the drug-selected MDR subline cells KB-V1; Potency, µM (titrated, usually from 46.1 µM), hits mostly cytotoxic; AID 1347076, 2019; actives 3.4% (n = 400,000); KB-V1 MDR cells viability, CellTiter-Glo, 72 h; further: nearly all actives have a fitted effect of over 60% in size
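KB-V1 MDR subline cells in DMEM (phenol-red free, 10% FBS) exposed to compounds in qHTS concentration series for 72 h at 37 degrees C. Viability read by CellTiter-Glo luminescence; concentration-effect curves fitted after normalization and correction.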
A number is an active result; [ ] = remark or other dose. The call rests on the fitted dose curve; in most records, active means well fitted curve in the direction sought with a large enough effect; inconclusive means small, poorly fitted or top-dose-only effect, or another doubt; inactive means no such curve, though single readings can be large; an effect the other way counts as inactive or inconclusive.

How did COC(=O)c1c(SC)nc2ccccc2c1OCc1ccc(Cl)cc1 do in these assays?
KB-3-1 cytotox: inactive; KB-V1 MDR tox: inactive

How did COC(=O)N/N=C/c1ccc(-c2ccc(Cl)cc2Cl)o1 do in these assays?
SW480 rerep: inactive; HT1080-NT tox: inactive; KB-3-1 cytotox: inactive; HT1080 IDH1KD tx: inactive; MCF10A rerep: inactive; KB-V1 MDR tox: inactive

Results for Cn1nnnc1SCC(=O)Nc1nc2c(F)c(F)c(F)cc2s1 ?
SW480 rerep: inactive; HT1080-NT tox: inactive; KB-3-1 cytotox: inconclusive; HT1080 IDH1KD tx: inactive; MCF10A rerep: inactive; KB-V1 MDR tox: inactive

How did Cc1ccc(N(CC(=O)NC2CCCCCC2)S(=O)(=O)c2c(C)nn(C)c2C)cc1 do in these assays?
SW480 rerep: inactive; HT1080-NT tox: inactive; KB-3-1 cytotox: inactive; HT1080 IDH1KD tx: inactive; MCF10A rerep: inactive; KB-V1 MDR tox: 9.2µM

How did CSc1ccc(C(=O)C2CCCN(C(=O)CCc3c(C)nn(C)c3C)C2)cc1 (configuration not stated) do in these assays?
SW480 rerep: inactive; HT1080-NT tox: 13µM; HT1080 IDH1KD tx: inconclusive; MCF10A rerep: inactive

What do the screens show for `Cc1ccc(SCC(=O)Nc2ccc(-c3nc4ccccc4[nH]3)cc2)cc1`?
SW480 rerep: inactive; HT1080-NT tox: inactive; KB-3-1 cytotox: inactive; HT1080 IDH1KD tx: inactive; MCF10A rerep: 13µM; KB-V1 MDR tox: inactive

What do the screens show for `CCOc1cc(C(=O)Nc2ccc(C)cc2C)ccc1OCC(=O)N1CCCCC1`?
SW480 rerep: inactive; HT1080-NT tox: inactive; KB-3-1 cytotox: inactive; HT1080 IDH1KD tx: inactive; MCF10A rerep: inactive; KB-V1 MDR tox: inactive

How did Cc1cccc(NC(=O)c2cc(=O)c3ccccc3o2)n1 do in these assays?
SW480 rerep: 2.9µM; HT1080-NT tox: inactive; KB-3-1 cytotox: inactive; HT1080 IDH1KD tx: inactive; MCF10A rerep: inactive[0.0737 µM]; KB-V1 MDR tox: inactive

Results for CC[n+]1c(/C=C/Nc2ccccc2)oc2ccc(OC)cc21 ?
SW480 rerep: inconclusive; HT1080-NT tox: inactive; KB-3-1 cytotox: inactive; HT1080 IDH1KD tx: inactive; MCF10A rerep: 18µM; KB-V1 MDR tox: inactive

What do the screens show for `CCCc1c(C(=O)N/N=C/c2c[nH]c3ccccc23)nnn1-c1nonc1N`?
HT1080-NT tox: inactive; KB-3-1 cytotox: inactive; HT1080 IDH1KD tx: inactive; KB-V1 MDR tox: inactive

What do the screens show for `Cc1c(C(=O)O)cccc1-c1ccc(/C=N/n2cnnc2)o1`?
SW480 rerep: inactive; HT1080-NT tox: inactive; KB-3-1 cytotox: inactive; HT1080 IDH1KD tx: inactive; MCF10A rerep: inactive; KB-V1 MDR tox: inactive

How did O=C(COc1ccc(-n2cnnn2)cc1)Nc1ccc(F)c(F)c1 do in these assays?
SW480 rerep: inactive; HT1080-NT tox: inactive; HT1080 IDH1KD tx: inactive; MCF10A rerep: inactive

Results for COc1ccc2c(c1O)-c1ccccc1CCN(C)C2 ?
SW480 rerep: inactive; HT1080-NT tox: inactive; KB-3-1 cytotox: inactive; HT1080 IDH1KD tx: inactive; MCF10A rerep: inactive; KB-V1 MDR tox: inactive

How did CCOc1ccccc1N(C(=O)c1snc(C(N)=O)c1N)C(C(=O)NC1CCCC1)c1ccco1 (configuration not stated) do in these assays?
SW480 rerep: inactive; HT1080-NT tox: inactive; KB-3-1 cytotox: inactive; HT1080 IDH1KD tx: inactive; MCF10A rerep: inactive; KB-V1 MDR tox: 10.3µM

Results for Cc1c(C(=O)C(=O)N2c3ccc(F)cc3CCC2C)c2ccccc2n1C (configuration not stated) ?
SW480 rerep: 7.3µM; HT1080-NT tox: 3.3µM; KB-3-1 cytotox: 2.9µM; HT1080 IDH1KD tx: 2.3µM; MCF10A rerep: 2.6µM; KB-V1 MDR tox: 2.9µM

Screening results (PubChem BioAssay)
